Measured values as given in PubChem BioAssay AID1347087 (National Center for Advancing Translational Sciences (NCATS), 2019).
Where “and” joins values, the source holds several entries; their conditions need not be identical. Equal values may be shown once. Inconclusive results are not listed. Unmarked numbers belong to inactive results. Calls of active or inactive are those of the source. Calls follow the shape of the full dose curve.

Test: qHTS for Inhibitors of the Functional Ribonucleoprotein Complex (vRNP) of Lassa (LASV) Arenavirus: LASV Confirmatory Screen - GLuc reporter signal
Details: LASV minigenome vRNP, Gaussia luciferase reporter; series mostly up to 53.9 µM

Row | SMILES | Potency | activity, negative = inhibition
1 | S=C(NCc1ccc2c(c1)OCO2)N1CCN(c2ncnc3c2oc2ccccc23)CC1 | 1.77 µM (active) | 
2 | Fc1ccc(CNc2ncnc3ccc(F)cc23)cc1 | 6.85 µM (active) | 
3 | COC(=O)c1nc(Cl)c(Cl)nc1N | 4.85 µM (active) | 
4 | CC(=O)[C@H]1CC[C@H]2[C@@H]3CCC4=CC(=O)CC[C@]4(C)[C@H]3CC[C@]12C | 21.7 µM (active) | 
5 | COc1cc2c(cc1OC)CC(=O)N(CCCN(C)C[C@H]1Cc3cc(OC)c(OC)cc31)CC2 | inactive | 
6 | CC(O)(P(=O)(O)O)P(=O)(O)O | inactive | 
7 | CCc1cncnc1N1CCN(Cc2nc3ccc(C(F)(F)F)cc3[nH]2)CC1 | 3.95 µM (active) | 
8 | CCOC(=O)OCC/C(SC(=O)OCC)=C(\C)N(C=O)Cc1cnc(C)nc1N | inactive | 
9 | CCn1c(-c2nonc2N)nc2cnc(Oc3cccc(NC(=O)c4ccc(OCCN5CCOCC5)cc4)c3)cc21 | 2.73 µM (active) | 
10 | CC[C@@H](C(=O)O)[C@@H]1O[C@@H]([C@@H](C)[C@H](O)[C@H](C)C(=O)[C@H](CC)[C@H]2O[C@]3(C=C[C@@H](O)[C@]4(CC[C@@](C)([C@H]5CC[C@](O)(CC)[C@H](C)O5)O4)O3)[C@H](C)C[C@@H]2C)[C@@H](C)C[C@@H]1C | 0.157 µM (active) | 
11 | CC(=O)OCC(=O)[C@@]12N=C(C)O[C@H]1C[C@H]1[C@@H]3CCC4=CC(=O)C=C[C@]4(C)[C@@H]3[C@@H](O)C[C@@]12C | inactive | 
12 | N#CC(=C(\N)Sc1ccccc1N)/C(C#N)=C(/N)Sc1ccccc1N | 0.0685 µM (active) | 
13 | CO/C=C(/C(=O)OC)c1ccccc1Oc1cc(Oc2ccccc2C#N)ncn1 | 6.27 µM (active) | 
14 | O=C(Nc1ccc([N+](=O)[O-])cc1Cl)c1cc(Cl)ccc1O | 0.968 µM (active) | 
15 | C=C1CC[C@@H]2[C@](C)(CO)[C@H](O)CC[C@@]2(C)[C@@H]1/C=C/C1=CCOC1=O | 21.7 µM (active) | 
16 | C=C(C)[C@H]1Cc2c(ccc3c2O[C@@H]2COc4cc(OC)c(OC)cc4[C@@H]2C3=O)O1 | 0.0306 µM (active) | 
17 | O=C(Nc1ccccc1)c1cc([N+](=O)[O-])ccc1Cl | 24.3 µM (active) | 
18 | Clc1nccc2c1ccc1ccccc12 | inactive | 
19 | CC(C)=CCC/C(C)=C/CC/C(C)=C/CC[C@]1(C)CCc2c(C)c(O)c(C)c(C)c2O1 |  | -9.56% [at 6 µM]
20 | CC(C)(C)C1CCC(CC2=C(O)c3ccccc3C(=O)C2=O)CC1 (stereo unspecified) | 6.85 µM (active) | 
21 | Cc1ccc2c(c1)C1CN(C)CCC1N2 (stereo unspecified) | inactive | 
22 | COc1ccc2c(c1OC)CN1CCc3cc4c(cc3C1C2)OCO4 (stereo unspecified) | 21.7 µM (active) | 
23 | O=C1Cc2cc(CCN3CCN(c4nsc5ccccc45)CC3)c(Cl)cc2N1 | 2.17 µM (active) and 3.43 µM (active) | 
24 | Cn1cc(-c2ccncc2)c(-c2ccc(OCc3ccc4ccccc4n3)cc2)n1 | 24.3 µM (active) | 
25 | Oc1cc(Cl)ccc1Oc1ccc(Cl)cc1Cl | 25 µM (active) | 
26 | CC[C@@]1([C@@H]2O[C@@H]([C@H]3O[C@@](O)(CO)[C@H](C)C[C@H]3C)C[C@H]2C)CC[C@H]([C@]2(C)CC[C@]3(C[C@H](O)[C@@H](C)[C@@H]([C@@H](C)[C@@H](OC)[C@H](C)C(=O)O)O3)O2)O1 | 0.335 µM (active) | 
